According to PubChem BioAssay (Tox21):
Unmarked numbers belong to inactive results. Inconclusive results are not listed. Where a call stands in place of a potency, no number is given. Calls of active or inactive are those of the source. Unless noted, calls come from the whole dose curve; as a rule, active = well fitted curve in the direction sought with a large enough effect in the repeat runs; inconclusive = weak or mixed curves; inactive = no such curve, though single readings can be large; an effect the other way counts as inactive or inconclusive.

Key:
[1] = qHTS assay to identify small molecule antagonists of the estrogen related receptor (ERR) signaling pathway from Tox21 library - cell viability counter screen (AID 1224834); note: nearly all actives have a fitted effect of over 30% in size; note: potency is the fitted concentration of half-maximal effect
How it was run: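 In this quantitative HTS format, ERR cells receive compounds in DMSO and are incubated for 17.5 h at 37 C. Live-cell protease activity is then detected with CellTiter-Fluor.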

[2] = target: Luciferin 4-monooxygenase (Photinus pyralis) (UniProt P08659); assay: qHTS assay to identify small molecule inhibitors of firefly luciferase (AID 1224835); note: nearly all actives have a fitted effect of over 25% in size
Luciferin 4-monooxygenase (Photinus pyralis), sequence (P08659 whole entry, looked up): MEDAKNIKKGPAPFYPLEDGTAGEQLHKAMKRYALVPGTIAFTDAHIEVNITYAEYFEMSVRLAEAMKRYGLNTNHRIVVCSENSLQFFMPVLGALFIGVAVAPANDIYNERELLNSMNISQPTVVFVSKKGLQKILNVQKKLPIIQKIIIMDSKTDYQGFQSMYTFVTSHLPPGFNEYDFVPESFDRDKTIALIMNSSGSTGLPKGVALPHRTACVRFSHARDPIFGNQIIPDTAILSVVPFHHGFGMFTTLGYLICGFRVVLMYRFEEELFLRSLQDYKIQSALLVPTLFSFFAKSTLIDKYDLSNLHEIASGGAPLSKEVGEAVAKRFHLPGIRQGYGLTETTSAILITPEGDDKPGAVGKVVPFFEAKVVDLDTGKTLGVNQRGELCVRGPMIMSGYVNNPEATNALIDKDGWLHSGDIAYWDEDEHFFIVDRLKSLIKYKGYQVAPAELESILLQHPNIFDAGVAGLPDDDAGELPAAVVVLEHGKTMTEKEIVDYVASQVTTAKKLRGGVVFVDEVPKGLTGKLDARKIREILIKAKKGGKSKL
How it was run: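 Inhibition of purified Photinus luciferase is measured by luminescence. Substrate levels (D-luciferin, ATP) sit at their KM values. Each compound is tested in a concentration series.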

[3] = qHTS assay to identify small molecule agonists of the constitutive androstane receptor (CAR) signaling pathway - cell viability counter screen (AID 1224836); note: nearly all actives have a fitted effect of over 45% in size
How it was run: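 Compound titrations (15 concentrations) went onto HepG2-CYP2B6-hCAR cells 4 h after seeding, alongside PK11195 at a final 0.75 uM; a 23 h, 37 C/5% CO2 incubation preceded CellTiter-Fluor viability measurement.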

[4] = qHTS assay to identify small molecule antagonists of the constitutive androstane receptor (CAR) signaling pathway - cell viability counter screen (AID 1224837); note: nearly all actives have a fitted effect of over 45% in size
How it was run: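 In quantitative HTS format, compounds at 15 concentrations were applied to HepG2 cells double-transfected with hCAR and CYP2B6-2.2kb under 50 nM CITCO stimulation; live-cell protease activity was read after 23 hr via CellTiter-Fluor.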

[5] = target: Nuclear receptor subfamily 1 group I member 3 (Homo sapiens) (UniProt Q14994); assay: qHTS assay to identify small molecule antagonists of the constitutive androstane receptor (CAR) signaling pathway (AID 1224838); note: nearly all actives have a fitted effect of over 40% in size
Nuclear receptor subfamily 1 group I member 3 (Homo sapiens), sequence (Q14994 whole entry, looked up): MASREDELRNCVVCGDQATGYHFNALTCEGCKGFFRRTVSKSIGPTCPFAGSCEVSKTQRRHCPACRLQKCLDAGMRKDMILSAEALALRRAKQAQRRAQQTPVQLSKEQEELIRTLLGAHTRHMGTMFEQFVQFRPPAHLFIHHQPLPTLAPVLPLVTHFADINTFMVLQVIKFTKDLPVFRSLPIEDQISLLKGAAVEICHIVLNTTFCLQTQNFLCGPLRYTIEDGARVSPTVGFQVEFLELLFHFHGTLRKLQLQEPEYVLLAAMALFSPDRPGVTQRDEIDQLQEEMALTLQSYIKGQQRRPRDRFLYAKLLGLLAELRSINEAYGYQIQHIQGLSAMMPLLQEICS
How it was run: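 CITCO-stimulated (50 nM final) HepG2 cells stably transfected with hCAR and CYP2B6-2.2kb luciferase were exposed to compounds at 15 concentrations for 24 h at 37 C/5% CO2. A luciferase reagent was added and luminescence recorded after 30 min.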

[6] = target: Nuclear receptor subfamily 1 group I member 3 (Homo sapiens) (UniProt Q14994); assay: qHTS assay to identify small molecule agonists of the constitutive androstane receptor (CAR) signaling pathway (AID 1224839);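 note: HepG2 cells stably carrying human CAR and a CYP2B6 luciferase reporter; nearly all actives have a fitted effect of over 15% in size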
How it was run: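 In this screen, CAR-driven CYP2B6 promoter activity is measured by luminescence in HepG2-CYP2B6-hCAR cells after 24 h with test compounds and 0.75 uM PK11195 (final concentration).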

[7] = qHTS assay to identify small molecule antagonists of the estrogen related receptor signaling pathway with the pleiotropic PPARgamma coactivator (PGC) from Tox21 10K library - cell viability counter screen (AID 1224840; active = well fitted cell-killing curve with a large enough effect in the repeat runs, not every such curve was filed as active; note: nearly all actives have a fitted effect of over 40% in size)
How it was run: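 Viability counter screen, PGC/ERR cells: 17.5 h compound exposure at 37 C, CellTiter-Fluor fluorescence endpoint.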

[8] = qHTS assay to identify small molecule agonists of the hypoxia (HIF-1) signaling pathway - cell viability counter screen (AID 1224844; calls by dose curve; note: nearly all actives have a fitted effect of over 50% in size; note: potency is the fitted concentration of half-maximal effect)
How it was run: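 Same wells as the HIF-1 reporter screen; ME-180 cells carrying HRE-bla, 17 hr treatment at 37C; CellTiter-Glo luminescence read after 30 min at room temperature.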

[9] = qHTS assay to identify small molecule agonists of H2AX (AID 1224845; active = well fitted activation curve with a large enough effect in the signal ratio in the repeat runs, not every such curve was filed as active; the % refers to the signal ratio)
How it was run: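 Phospho-H2AX Ser139 measured by HTRF (ex 320 nm; em 665 and 620 nm) after 24 hr antibody incubation. Compounds, 15 concentrations, 0.76% DMSO, were applied to CHO-K1 cells for 3hr at 37C before lysis.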

[10] = qHTS assay to identify small molecule agonists of the hypoxia (HIF-1) signaling pathway (AID 1224846; active = well fitted activation curve with a large enough effect in the signal ratio in the repeat runs, not every such curve was filed as active; the % refers to the signal ratio)
How it was run: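 In ME-180 cells bearing an HRE-bla construct, 17 h treatment with DMSO-dissolved compounds at 37C was followed by CCF4-AM loading to quantify reporter induction.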

[11] = qHTS assay to identify small molecule agonists of H2AX - cell viability counter screen (AID 1224847; calls by dose curve; note: nearly all actives have a fitted effect of over 30% in size; note: potency is the fitted concentration of half-maximal effect; for activity change, negative = cytotoxicity: top concentration of the series differs between compounds)
How it was run: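 Read-out: CellTiter-Glo luminescence, 30 min RT. Cells: wild-type CHO-K1, 1000/well, 10% FBS, plated overnight at 37C. Treatment: 15 concentrations, 3 hr, 37C, 0.76% DMSO.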

[12] = qHTS RealTime-Glo MT Cell Viability Assay in HepG2 cells - 24 hour (AID 1224867); note: nearly all actives have a fitted effect of over 50% in size
How it was run: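 Cells + NanoLuc/prosubstrate dispensed (600 cells/well) → 5 h at 37 C/5% CO2 → compounds in DMSO transferred → 40 h incubation at 37 C, luminescence read at 0, 8, 16, 24, 32, 40 h.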

[13] = A CellTox Green Cytotoxicity Assay to monitor cytotoxicity in HEK293 cells - 0 hour (AID 1224869); note: nearly all actives have a fitted effect of over 50% in size
How it was run: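 Homogeneous no-lysis format: HEK293 cell suspension mixed with CellTox Green reagent, seeded, incubated 5 h at 37 C/5% CO2, then dosed by pintool with compound in DMSO.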

[14] = qHTS RealTime-Glo MT Cell Viability Assay in HepG2 cells - 40 hour (AID 1224870); note: nearly all actives have a fitted effect of over 50% in size
How it was run: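 Real-time viability: cells seeded at 600 per well together with NanoLuc and cell-permeant prosubstrate, compounds added after 5 h incubation. Luminescence tracked at 0, 8, 16, 24, 32 and 40 h of exposure.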

[15] = qHTS assay to identify small molecule antagonists of the estrogen related receptor signaling pathway with the pleiotropic PPARgamma coactivator (PGC) from Tox21 10K library (AID 1224841; call rule not given here; note: potency is the fitted concentration of half-maximal effect)
How it was run: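 In the PGC/ERR line, DMSO solutions of test chemicals are pin-delivered to 2,000 cells/well six hours after dispensing. Following eighteen hours' incubation, One-Glo reagent is added and luminescence recorded.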

[16] = qHTS assay to identify small molecule agonists of the estrogen related receptor signaling pathway with the pleiotropic PPARgamma coactivator (PGC) from Tox21 10K library (AID 1224842); note: nearly all actives have a fitted effect of over 15% in size
How it was run: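 Luminescence from One-Glo (30 min, room temperature) measured after PGC/ERR cells had 18 h at 37 C with pinned compound (23 nL in DMSO). Cells had been seeded at 2,000 per well and pre-incubated 6 h.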

[17] = target: Thyrotropin receptor (Homo sapiens) (UniProt P16473); assay: qHTS assay to identify small molecule agonists of the thyroid stimulating hormone receptor (TSHR) signaling pathway (AID 1224843; calls by dose curve; note: nearly all actives have a fitted effect of over 45% in size)
Thyrotropin receptor (Homo sapiens), sequence (P16473 whole entry, looked up): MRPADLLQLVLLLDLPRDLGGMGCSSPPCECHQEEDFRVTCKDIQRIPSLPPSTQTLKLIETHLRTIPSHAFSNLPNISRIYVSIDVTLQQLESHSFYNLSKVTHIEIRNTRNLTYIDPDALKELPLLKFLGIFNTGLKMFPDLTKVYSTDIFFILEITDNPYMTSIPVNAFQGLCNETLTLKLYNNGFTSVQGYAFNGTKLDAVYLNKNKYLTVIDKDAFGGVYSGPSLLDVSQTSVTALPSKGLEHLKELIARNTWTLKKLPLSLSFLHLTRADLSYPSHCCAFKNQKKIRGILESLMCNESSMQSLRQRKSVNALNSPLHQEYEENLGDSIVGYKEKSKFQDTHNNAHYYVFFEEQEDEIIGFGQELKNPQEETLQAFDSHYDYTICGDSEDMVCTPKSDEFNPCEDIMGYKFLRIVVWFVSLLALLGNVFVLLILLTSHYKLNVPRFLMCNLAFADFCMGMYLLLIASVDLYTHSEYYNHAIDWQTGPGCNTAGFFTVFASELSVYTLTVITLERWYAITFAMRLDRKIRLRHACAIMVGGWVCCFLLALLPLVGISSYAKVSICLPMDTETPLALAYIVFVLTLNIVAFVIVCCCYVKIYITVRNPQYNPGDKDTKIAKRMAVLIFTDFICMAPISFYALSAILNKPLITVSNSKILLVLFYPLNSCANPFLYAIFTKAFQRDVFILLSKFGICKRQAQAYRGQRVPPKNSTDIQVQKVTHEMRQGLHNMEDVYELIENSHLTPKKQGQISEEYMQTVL
How it was run: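 A cell-based cAMP HTRF format was run in TSHR-transfected HEK293 cells, 800 per well. Treatment: 30 min, room temperature. Detection: 1 h with labelled cAMP and anti-cAMP cryptate. Concentration-response over 15 points, three replicates.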

[18] = qHTS assay to identify small molecule antagonists of the estrogen related receptor (ERR) signaling pathway from Tox21 library (AID 1224848); note: nearly all actives have a fitted effect of over 50% in size; note: potency is the fitted concentration of half-maximal effect
How it was run: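 ERR cell line, 2,000 cells/well. 6 h settle, then compound (DMSO) added; 18 h at 37 C; ONE-Glo luminescence after 30 min RT.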

[19] = qHTS assay to identify small molecule agonists of the estrogen related receptor (ERR) signaling pathway from Tox21 library (AID 1224849; calls by dose curve; note: nearly all actives have a fitted effect of over 15% in size); settings: ERR reporter cell line, ONE-Glo luciferase, 18 h; at 92.4 µM (top of the series) unless noted
How it was run: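 Reporter cells (ERR, NTP source) treated with Tox21 10K compounds 18 h, 37 C. Readout: ONE-Glo luminescence, 30 min RT.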

[20] = qHTS RealTime-Glo MT Cell Viability Assay in HEK293 cells - 32 hour (AID 1224868); note: nearly all actives have a fitted effect of over 50% in size; note: potency is the fitted concentration of half-maximal effect; for activity change, negative = cytotoxic: top concentration of the series differs between compounds
How it was run: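 Tox21 10K qHTS, HEK293, 600 cells/well, RealTime-Glo reagent co-dispensed with cells; 5 h preincubation, compound by pintool, 37 C, luminescence at 0–40 h.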

COc1cc2nc(Cl)nc(N)c2cc1OC
Potency [1]: inactive | Potency [2]: inactive | Potency [3]: inactive | Potency [4]: inactive | Potency [5]: inactive | Potency [6]: inactive | Potency [7]: inactive | Potency [8]: inactive | Potency [9]: inactive | Potency [10]: inactive | Potency [11]: inactive | Potency [12]: inactive | Potency [13]: inactive | Potency [14]: inactive

Nc1cccc(S(=O)(=O)c2cccc(N)c2)c1
Potency [1]: inactive | Potency [2]: inactive | Potency [3]: inactive | Potency [4]: inactive | Potency [5]: inactive | Potency [6]: inactive | Potency [15]: inactive | Potency [16]: inactive | Potency [17]: inactive | Potency [9]: inactive | Potency [10]: inactive | Potency [18]: inactive | activity change, positive = activation [19]: 0.747% | Potency [12]: inactive | Potency [20]: inactive | Potency [13]: inactive | Potency [14]: inactive

O=C(O)CNCC(=O)O
viability change, negative = cytotoxic [1]: 2.9% [at 8.39 µM] | activity change, negative = inhibition [2]: 2.59% [at 10.5 µM] | viability change, negative = cytotoxic [3]: 4.87% [at 8.39 µM] | activity change, negative = cytotoxicity [4]: 2.11% [at 8.39 µM] | activity, negative = inhibition [5]: 15.5% [at 8.39 µM] | activation [6]: -0.889% [at 8.39 µM] | viability change, negative = cytotoxic [7]: 0.614% [at 8.39 µM] | activation [17]: 4.36% [at 8.39 µM] | activity change, negative = cytotoxicity [8]: -0.223% [at 6.97 µM] | activation (H2AX phosphorylation) [9]: 4.61% [at 14 µM] | activation [10]: 0.217% [at 7.01 µM] | activity change, negative = cytotoxicity [11]: -1.6% [at 14 µM] | activity change, negative = cytotoxicity [12]: 0.0678% [at 6.97 µM] | activity change, negative = cytotoxic [20]: -9.97% [at 6.97 µM] | cytotoxicity [13]: -0.535% [at 6.97 µM] | activity change, negative = cytotoxic [14]: 1.89% [at 6.97 µM]

COC(C)(C)CCO
Potency [1]: inactive | Potency [2]: inactive | Potency [3]: inactive | Potency [4]: inactive | Potency [5]: inactive | Potency [6]: inactive | Potency [7]: inactive | Potency [15]: inactive | Potency [16]: inactive | Potency [17]: inactive | Potency [8]: inactive | Potency [10]: inactive | Potency [11]: inactive | Potency [18]: inactive | activity change, positive = activation [19]: 3.52% | Potency [12]: inactive | Potency [20]: inactive | Potency [13]: inactive | Potency [14]: inactive

CC1=CC[C@H](C(C)C)C=C1
Potency [1]: inactive | Potency [2]: inactive | Potency [3]: inactive | Potency [4]: inactive | Potency [5]: inactive | Potency [6]: inactive | Potency [7]: inactive | Potency [8]: inactive | Potency [9]: inactive | Potency [10]: inactive | Potency [11]: inactive | Potency [12]: inactive | Potency [20]: inactive | Potency [13]: inactive | Potency [14]: inactive

CCOC(=O)c1cccnc1
Potency [1]: inactive | Potency [2]: inactive | Potency [3]: inactive | Potency [4]: inactive | Potency [5]: inactive | Potency [6]: inactive | Potency [17]: inactive | Potency [8]: inactive | Potency [9]: inactive | Potency [10]: inactive | Potency [11]: inactive | Potency [12]: inactive | Potency [20]: inactive | Potency [13]: inactive | Potency [14]: inactive

O=C(c1ccc(F)cc1)C1CCN(CCn2c(=S)[nH]c3ccccc3c2=O)CC1
Potency [1]: 29.8 µM (active) | Potency [2]: inactive | Potency [3]: inactive | Potency [4]: inactive | Potency [5]: inactive | Potency [6]: inactive | Potency [15]: 26.6 µM (active) | Potency [16]: inactive | Potency [17]: inactive | Potency [8]: 21.3 µM (active) | Potency [10]: inactive | Potency [11]: 49.2 µM (active) | Potency [18]: 26.6 µM (active) | activity change, positive = activation [19]: -56.8% [at 42.5 µM] | Potency [20]: 5.35 µM (active) | Potency [13]: inactive | Potency [14]: inactive
